Laboratory results published in PubChem BioAssay AID1817 (Sanford-Burnham Center for Chemical Genomics, 2009).
Among all 290,000 compounds or so, about 50 (0.02%) were called active. This is one part of a sample in which actives are shown more often than they occur.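 How the source made its calls: active means displacement of at least 50% at 20 µM, with a fluorescence ratio check between 0.3 and a set limit; inactive means the rest.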 Results with a measured potency or affinity are listed apart.

target: E3 ubiquitin-protein ligase SIAH1 (Homo sapiens) (UniProt Q8IUQ4); assay: blockers of Siah-1 interaction with plectin peptide – biochemical, fluorescence polarization, rhodamine-plectin, uHTS, primary screen (AID 1817); details: Siah-1 / rhodamine-plectin peptide fluorescence polarization; at 20 µM; hits give high values;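 further: plate controls were Siah plus tracer with DMSO for no effect and tracer alone without Siah for full effect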
Sequence (Q8IUQ4 whole entry, looked up): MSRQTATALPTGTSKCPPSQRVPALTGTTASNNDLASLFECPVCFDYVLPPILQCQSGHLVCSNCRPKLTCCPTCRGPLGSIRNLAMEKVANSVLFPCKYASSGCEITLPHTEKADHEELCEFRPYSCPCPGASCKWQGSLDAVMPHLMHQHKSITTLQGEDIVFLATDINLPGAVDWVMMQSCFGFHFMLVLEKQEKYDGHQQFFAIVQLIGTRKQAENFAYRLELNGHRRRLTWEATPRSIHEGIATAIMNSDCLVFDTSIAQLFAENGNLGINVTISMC

Structure (SMILES) | displacement
CC1=C(C#N)c2nc(N)c(C#N)c(C)c2/C1=C\c1ccc(C)cc1 | -2.8% (inactive)
COc1cccc(C(=O)N2CCN(Cc3ccccc3Br)CC2)c1 | 3.1% (inactive)
O=C(NN1C(=O)C2C3C=CC(C3)C2C1=O)c1ccncc1 (stereo not given) | 3.2% (inactive)
COc1ccc(CCC(=O)Nc2ccc(S(=O)(=O)N3CCOCC3)cc2)cc1 | 1.9% (inactive)
Cn1cc(NC(=O)OCc2ccc(Cl)cc2)c(C(F)(F)F)n1 | 1.5% (inactive)
Cc1ccc(S(=O)(=O)N2CCN(C(=O)c3cccs3)CC2)cc1C | -2% (inactive)
C=CCNC(=S)Nc1ccc2nc(C)c(C)nc2c1 | 3.4% (inactive)
Cc1nc(N)sc1-c1csc(Nc2ccccc2)n1 | 3.2% (inactive)
CC(C)CC(c1nnnn1C(C)C)N1CCN(c2cccc(Cl)c2)CC1 (stereo not given) | -5.9% (inactive)
COc1ccc(CCn2c(N)c(C(=O)NCc3ccco3)c3nc4ccccc4nc32)cc1 | 57.5% (active)
O=[N+]([O-])c1cc(Cc2ccccc2)cc(C=Nc2ccc(N3CCOCC3)cc2)c1O | 50% (active)
COc1ccc2c(c1O)C(=O)c1ccccc1C2=O | 2.4% (inactive)
CN(CC(=O)Nc1cccc(F)c1)C(=O)c1ccc(-c2ccc(Cl)cc2)o1 | 4.6% (inactive)
O=C(COC(=O)c1ccc2c(c1Cl)C(=O)c1ccccc1C2=O)NC1CCCCC1 | -2.2% (inactive)
COc1ccc(-c2nc3c4ccccc4ccn3c2CN2CCOCC2)cc1OC | 13.8% (inactive)
CCc1nnc(NS(=O)(=O)c2ccc(NC(=S)NC(=O)/C=C/c3ccc(OC)cc3)cc2)s1 | 51.9% (active)
CC1=C(C#N)c2nc(N)c(C#N)c(C)c2/C1=C\c1ccc(OCC(=O)O)c(Cl)c1 | 0% (inactive)
Cc1ccc(NC(=O)Nc2cnccn2)cc1 | -0.7% (inactive)
COc1cc([N+](=O)[O-])ccc1NC(=S)Nc1cccc(C(=O)O)c1 | -2.6% (inactive)
Nc1ccc(Br)c2c1C(=O)c1ccccc1C2=O | 7.9% (inactive)
CC(C)COC(=O)c1ccc2c(c1O)C(=O)c1ccccc1C2=O | 4.6% (inactive)
COc1ccc(OCC(O)CNC(=O)c2ccccc2C(=O)O)cc1 (stereo not given) | 8.1% (inactive)
Cc1ccc(-n2ncc3c2CC(C)(C)CC3NC(=O)c2ccc[n+]([O-])c2)cc1 (stereo not given) | 4.8% (inactive)
COc1ccc(/C=c2\s/c(=C(/C#N)C(=O)NCc3ccco3)n(-c3ccccc3)c2=O)cc1 | 21.4% (inactive)
CC(C)(C)c1ccc(C(CC(=O)O)NC(=O)Cc2ccccc2)cc1 (stereo not given) | 1.2% (inactive)

Structure (SMILES) | displacement
NS(=O)(=O)c1ccc(NC(=O)c2ccc(-c3ccccc3)cc2)cc1 | 42.1% (inactive)
CCOC(=O)c1[nH]c2ccccc2c1NC(=O)c1ccc(S(=O)(=O)N2CCCCC2)cc1 | -3.4% (inactive)
CC1=C([N+](=O)[O-])C(c2ccccc2)NC(=O)N1 (stereo not given) | -5.5% (inactive)
CCOC(=O)CNC(=S)N(Cc1cccs1)C1CCCC1 | 0.7% (inactive)
O=c1[nH]c(-c2ccccc2Cl)nc2c1sc(=S)n2-c1ccccc1 | 2.3% (inactive)
Cc1ccc(-n2ncc3c(NNC(=O)c4ccco4)ncnc32)cc1C | 3% (inactive)
CC(NC(=O)C(=O)c1cn(CC(=O)N2CCOCC2)c2ccccc12)c1ccccc1 (stereo not given) | 1.9% (inactive)
O=C(Nc1ccc(Nc2ccncc2)cc1)c1ccc(Nc2ccnc3ccc([N+](=O)[O-])cc23)cc1[N+](=O)[O-] | 17.2% (inactive)
COCCCNc1oc(-c2ccccc2Cl)nc1C#N | -5.3% (inactive)
CC(=O)Nc1ccc(N=Cc2c(O)ccc3ccccc23)cc1 | -0.3% (inactive)
Cc1cccc(C(=O)NNC(=O)c2ccc(S(=O)(=O)N3CCOCC3)cc2)c1 | -3.9% (inactive)
CCOC(=O)CN1C(=O)CN(c2ccc(C)cc2)C1=O | 5.5% (inactive)
CCN(CC)CCOC(=O)c1ccc(N/C=C(/C#N)c2nc(-c3ccc4c(c3)OCO4)cs2)cc1 | 2.3% (inactive)
O=C(Nc1ccc(Nc2ccncc2)cc1)c1ccc(Nc2ccnc3ccc([N+](=O)[O-])cc23)cc1 | 60% (active)
O=c1[nH]n(-c2ccccc2)c(=O)c2ccccc12 | 0% (inactive)
O=C(Nc1ccc(S(=O)(=O)N2CCOCC2)cc1)c1ccc(S(=O)(=O)N2CCOCC2)cc1 | -5.8% (inactive)
CCCOc1ccc(C(=O)CCC(=O)OCC(=O)Nc2cc(C)on2)cc1 | -2.7% (inactive)
CN(C)C(=O)c1ccc2c(c1[N+](=O)[O-])C(=O)c1ccccc1C2=O | 60.6% (active)
O=S(=O)(c1ccc(Cl)cc1)N1CCN(C2CCN(Cc3ccccc3)CC2)CC1 | 3% (inactive)
COc1cccc(OCc2cc(C(=O)NC3CCOCC3)no2)c1 | 1.4% (inactive)
COc1ccccc1N(CC(=O)NCCSc1ccc(Cl)cc1)S(C)(=O)=O | -0.3% (inactive)
CCCCCCOc1ccc(N2C(=O)CC(N3CCN(CCN=CC4=C(O)CC(C)(C)CC4=O)CC3)C2=O)cc1 (stereo not given) | 1.8% (inactive)
CCO/C=C1/C(=O)N(CC)c2ccccc21 | -7.3% (inactive)
COc1ccc(C(CNC(=O)C(C)c2ccc3cc(OC)ccc3c2)N(C)C)cc1 (stereo not given) | 5.2% (inactive)
Cc1cc(C)n2nnnc2c1C#N | 1.6% (inactive)

Structure (SMILES) | displacement
CC(SCc1ccccc1)C(=O)Nc1ccccc1Br (stereo not given) | -6.3% (inactive)
Cc1ccc(N(C)S(=O)(=O)c2cc3c(cc2C)NC(=O)CO3)cc1 | -1% (inactive)
CCOC(=O)C(C(=O)OCC)c1cc(Br)c2noc3c2c1C(=O)c1ccccc1-3 | 102% (active)
Cc1ccc(C(=O)Nc2ccc(Oc3ccc(C(=O)O)c(C(=O)O)c3)cc2)cc1C | -3% (inactive)
O=c1cc2oc3cc(O)c(O)cc3c(-c3ccccc3O)c-2cc1O | 83.3% (active)
CC(C)(C)c1nnc(N/N=C/c2ccc(Br)cc2)n(N)c1=O | 7.3% (inactive)
O=c1cc(-c2ccccc2)[nH]n1-c1ccc([N+](=O)[O-])cc1 | -0.2% (inactive)
O=C1C=C(Nc2ccccc2)c2ccccc2C1=O | 45.4% (inactive)
COc1cc(/C=C(\C#N)c2nc(-c3cc4ccccc4oc3=O)cs2)ccc1O | 2.9% (inactive)
CC(C)c1ccccc1NC(=S)N(C)C | -9.8% (inactive)
O=C(C1CCN(S(=O)(=O)c2ccc(F)cc2)CC1)N1CC=C(c2ccccc2)CC1 | 3% (inactive)
COC(=O)C(C(=O)OC)C(c1ccccc1)C(C(=O)c1ccccc1)[N+](=O)[O-] (stereo not given) | 2% (inactive)
OCCNC(=S)Nc1ccc2nsnc2c1 | -1.1% (inactive)
COc1ccc(C2=[N+]([O-])C(C)(C)C(c3ccccc3)=N2)cc1 | 6.6% (inactive)
CCCn1c(=C(C#N)C#N)s/c(=C2\C=Cc3ccccc3N2CC)c1=O | 65.1% (active)
O=C(NCc1ccccn1)C1CCN(S(=O)(=O)N2CCCC2)CC1 | 3.2% (inactive)
CC(C)(C)c1ccc(C(CC(=O)O)NC(=O)Cc2ccc(Cl)cc2)cc1 (stereo not given) | -2.3% (inactive)
CCc1nnc(NS(=O)(=O)c2ccc(NC(=S)NC(=O)/C=C/c3ccccc3)cc2)s1 | 11.7% (inactive)
COc1ccc(CCn2c(N)c(C(=O)NCc3ccco3)c3nc4ccccc4nc32)cc1OC | -1.3% (inactive)
Cc1ccc(-n2nnc3c(=O)n(CC(=O)NCC4CCCO4)cnc32)cc1 (stereo not given) | -0.3% (inactive)
Cn1c(Cc2csc(N)n2)nnc1SCC(=O)NC1CCCCC1 | 0.1% (inactive)
CCN(CC)CCOC(=O)c1ccc(N/C=C(/C#N)c2nc(-c3cccc(OC)c3)cs2)cc1 | -5.2% (inactive)
Cc1cccc(C)c1NC(=O)C1CCCN1S(=O)(=O)c1ccc2c(c1)n(C)c(=O)c(=O)n2C (stereo not given) | 2.2% (inactive)
O=C(CCC1CCCC1)N1CCN(C(=O)c2ccco2)CC1 | -6% (inactive)
COc1ccc(-c2nc(CN3CCN(Cc4cccc(F)c4)CC3)c(C)o2)cc1 | 13.6% (inactive)
